Drawing on the OligoGym collection, this text covers sensor-assay potency score (higher = more potent) for 40 sequences.
Note: reference of the scale not given here.

In the first assay the target is SLC28A2. As to the kind of experiment: pooled miR-30 sensor sort-seq; sequence = guide strand. To be noted: shRNA.
Regarding TTGGGAAGGAGACACAGTCAGC, the sensor-assay potency score (higher = more potent) is -1.18.

Regarding TTGGACAAGTCACTCTTCCGGT, the sensor-assay potency score (higher = more potent) was -0.0512.

ATAGTGATTTGTAAAAACCAGG: the sensor-assay potency score (higher = more potent) was -0.831.

With TTGTTGTAGAATCCACAGCAGT, the sensor-assay potency score (higher = more potent) was -1.13.

Take TTCCAGGACATTCCTCTCCTTC: the sensor-assay potency score (higher = more potent) is -1.16.

Consider TTGAACAATCTGGCGTGTGTTT, for which the sensor-assay potency score (higher = more potent) was -0.953.

Take TCTTCTTGAACAATCTGGCGTG: the sensor-assay potency score (higher = more potent) is -0.29.

In the case of ATCTTCTTGAACAATCTGGCGT, the sensor-assay potency score (higher = more potent) is -0.838.

For a further assay, the target named is SLC29A1. Described as above. To be noted: shRNA.
Consider TCGAAGACCACAGTCAGGTAGC, for which the sensor-assay potency score (higher = more potent) was -0.552.

Take TTTGTATCTGTCCTGAGGCTGG: the sensor-assay potency score (higher = more potent) is -0.764.

For the sequence TGAATTAATGAGCACGATCTTG, the sensor-assay potency score (higher = more potent) was -0.995.

Regarding TTTCTGATAGCTCCGAGCCACT, the sensor-assay potency score (higher = more potent) was -1.47.

TAACGTTCCCAGGTGCTGCTGC returned a sensor-assay potency score (higher = more potent) of 0.232.

Consider AATGTTGCACAGCAGCAGCAGT, for which the sensor-assay potency score (higher = more potent) is -1.2.

TGAAACTCCAGATTCCTCTTTG: the sensor-assay potency score (higher = more potent) was -0.131.

For the sequence TTGTGAAATACTGAGTGGCCGT, the sensor-assay potency score (higher = more potent) is -0.907.

Consider ATATTGAAAGTCAAGAAACAGG, for which the sensor-assay potency score (higher = more potent) is -1.17.

ATGAAGAAGATGAACCAGGCAT displayed a sensor-assay potency score (higher = more potent) of 0.328.

On to TCCTTTGCTAATGAGGTCCAAC, for which the sensor-assay potency score (higher = more potent) is -1.65.

Take AAATGATAACAGCACAGGCTGT: the sensor-assay potency score (higher = more potent) was -0.935.

With TTGAGCTGCTGGTAGTAGCGGT, the sensor-assay potency score (higher = more potent) turned out to be 0.0578.

For the sequence TTGAAGATGGCACTGAGAGAGT, the sensor-assay potency score (higher = more potent) is -0.713.

TTCAAGCTTGAGCTGCTGGTAG came in with a sensor-assay potency score (higher = more potent) of 0.0487.

Take TCAAGAAACAGGACACAGGAAT: the sensor-assay potency score (higher = more potent) is -0.724.

On to AAGACCACAGTCAGGTAGCGGC, for which the sensor-assay potency score (higher = more potent) was -0.976.

Turning to ATGATAACAGCACAGGCTGTGA, the sensor-assay potency score (higher = more potent) is -1.06.

Regarding TTTGCTAATGAGGTCCAACTTG, the sensor-assay potency score (higher = more potent) was -0.866.

Turning to TAGGGTCATGACATTGTTGAAG, the sensor-assay potency score (higher = more potent) was -0.605.

Regarding TTGCACAGCAGCAGCAGTGGCA, the sensor-assay potency score (higher = more potent) is -0.846.

On to TTGCTAATGAGGTCCAACTTGG, for which the sensor-assay potency score (higher = more potent) is -1.11.

Sequence TTGACCTCAACAGTCACGGCTG returned a sensor-assay potency score (higher = more potent) of 0.158.

Another assay deals with SLC29A3. Described as above. The note with it: shRNA.
Take TTGCGGAGTTTGAACATCCAGT: the sensor-assay potency score (higher = more potent) is -0.979.

For TTGAACATCCAGTACTCCTTGG, the sensor-assay potency score (higher = more potent) is -0.255.

TATGACTGGAATATCTGCCTTG yielded a sensor-assay potency score (higher = more potent) of 0.374.

TTGCATCTCGCTGTCAGCTGGA registered a sensor-assay potency score (higher = more potent) of 0.563.

Turning to TTTGTAATAACTCTAGGGCGAA, the sensor-assay potency score (higher = more potent) was -1.16.

In the case of TTGAACTGTGCTGAAAGTCGTC, the sensor-assay potency score (higher = more potent) came out at 0.651.

For the sequence TTGCTTGCATCTCGCTGTCAGC, the sensor-assay potency score (higher = more potent) was -1.44.

TTTGAACATCCAGTACTCCTTG came in with a sensor-assay potency score (higher = more potent) of 0.313.

As for TTACAGAGCACGAAGAGGGGGA, the sensor-assay potency score (higher = more potent) is 0.172.
